Source: PubChem
TEAD-YAP block: TEAD-YAP interaction inhibition; AID 1259422; HEK-TIYL cells, TEAD-Gal4/YAP UAS-luciferase luminescence; hit rate 1.4% among 640,000; inhibition, % at 9.12 µM; in the data active = inhibition above about 32%;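 note: 0% = median of test compound wells and 100% = reference inhibitor wells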
GPR151 activ: activators of human GPR151; Q8TDV0; PathHunter beta-arrestin GPR151 cells, luminescence; activation, % at 11.2 µM; hit rate 1% among 650,000; AID 1508602; in the data active = activation above about 4.9%;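 note: 0% = median of compound wells and 100% = cells with positive control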
FBW7 activator: activators of human E3 ligase FBW7; Q969H0; AlphaScreen FBW7–phospho-cyclin E peptide binding, activator screen; normalized activity (activation), % at 26.1 µM; hit rate 0.13% among 650,000; in the data active = normalized activity above about 1.9%;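 note: purified mutant Fbw7 with reduced substrate affinity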
MITF primary: inhibitors of human MITF. AlphaScreen MITF homodimerization, bead proximity signal. inhibition, % at 2.6 µM. hit rate 0.91% among 650,000. AID 1259374; in the data active = inhibition above about 50%;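 note: 0% = vehicle wells with protein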
Target sequence (O75030 whole entry, looked up): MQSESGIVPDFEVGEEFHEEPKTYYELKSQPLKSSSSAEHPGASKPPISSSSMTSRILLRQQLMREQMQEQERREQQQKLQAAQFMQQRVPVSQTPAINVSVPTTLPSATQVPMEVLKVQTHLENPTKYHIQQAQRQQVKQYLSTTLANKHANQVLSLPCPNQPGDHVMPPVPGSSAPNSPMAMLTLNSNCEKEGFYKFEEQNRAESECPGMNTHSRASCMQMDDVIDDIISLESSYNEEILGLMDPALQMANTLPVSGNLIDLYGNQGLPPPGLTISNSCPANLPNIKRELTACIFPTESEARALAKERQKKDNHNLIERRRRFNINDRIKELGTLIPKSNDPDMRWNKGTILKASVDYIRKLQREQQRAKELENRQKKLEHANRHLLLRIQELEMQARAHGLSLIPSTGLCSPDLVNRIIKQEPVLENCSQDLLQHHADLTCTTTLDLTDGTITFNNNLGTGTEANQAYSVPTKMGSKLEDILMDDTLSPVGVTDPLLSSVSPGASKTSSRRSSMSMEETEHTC
MITF inh conf: human MITF inhibition, confirmation; shares compounds with MITF primary; AlphaScreen MITF homodimerization, biotin/His-MITF beads; inhibition, % at 2.6 µM; hit rate 16% among 4,700;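 active = inhibition above a cutoff derived from the DMSO control wells, cut at about 28% in these data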;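 note: 0% = MITF dimer wells with DMSO only; inhibitors lower the bead chemiluminescence by keeping MITF from dimerizing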
AlphaScreen DR: counter-screen: compounds optically interfering with AlphaScreen. shares compounds with MITF primary. AlphaScreen optical interference counterscreen, cell-free. IC50, µM. hit rate 6% among 480. AID 1259373; call rule not given here
AlphaScreen intf2: optically interferes with AlphaScreen signal; shares compounds with MITF primary; LysRS AlphaScreen counterscreen, signal interference, triplicate; hit rate 7.6% among 4,700; inhibition, % at 2.6 µM;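 active = inhibition above a cutoff derived from the DMSO control wells, cut at about 30% in these data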
Starred values were filed as active, the others as inactive; · = no result shown; ! = not confirmed by another sample. Only some compounds are listed: those with a hit (about 3.5% of all), similar ones and a draw of the others.

SMILES | TEAD-YAP block | GPR151 activ | FBW7 activator | MITF primary | MITF inh conf | AlphaScreen intf2 | others
COc1ccccc1-n1c(=O)c2ccccc2c2ccccc2c1=O | 7 | 0 | 0 | 2 | · | ·
O=C(NN1C(=O)c2ccc(Oc3ccc([N+](=O)[O-])cc3)cc2C1=O)c1ccco1 | -73 | -1 | 0 | 58* | 1 | 4
O=C1CN(C(=O)COC(=O)c2c3c(nc4ccccc24)CCC3)c2ccccc2N1 | -1 | 2 | 0 | 72* | 19 | 15
CCOc1ccccc1OCCOCCN1CC(C)OC(C)C1 (stereo not given) | 10 | -2 | 0 | 53* | 1 | 14
Cc1ccc2nc(/N=C/c3cc([N+](=O)[O-])cc([N+](=O)[O-])c3O)sc2c1 | 21 | -3 | 0 | 51* | -3 | 2
O=C1CCCN1CCn1cnc2c(NCCOc3ccccc3)nc(-c3cccs3)nc21 | 16 | 3 | 0 | 3 | · | ·
COc1ccc(CN2CCN(Cc3ccc(OC)cc3OC)CC2)c(OC)c1 | -2 | -1 | 0 | 72* | 0 | 15
COCCNC(=O)COC(=O)c1cc(-c2ccco2)nc2ccccc12 | 2 | 1 | 0 | 72* | 69* | -9 | AlphaScreen DR=>6.6
CC1(C)CC(=O)C(C=NCc2cccc(F)c2)=C(O)C1 | 5 | 1 | 0 | 6 | · | ·
O=C1NC(c2ccccc2)=C([N+](=O)[O-])C(c2cccc(F)c2)N1 (stereo not given) | 12 | 2 | 0 | 76* | -5 | -8
O=C(O)c1cccc(NC(=S)N/N=C/c2ccccn2)c1 | 34* | 0 | 0 | 95* | -16 | -5
CCS(=O)(=O)c1c(S(=O)(=O)CC)c2c(C)cccn2c1C(=O)OC | 2 | -1 | 0 | 14 | · | ·
COc1ccc(OCCOc2ccc(/C=C3/C(=N)N4N=C(C(C)C)SC4=NC3=O)cc2OC)cc1 | 6 | -1 | 0 | -2 | · | ·
CCN(CC)c1ccc(/C=N\NC(=O)c2ccc(O)cc2)cc1 | 27 | 0 | 0 | 1 | · | ·
CN(C)CCS(=O)c1cc(-c2cn[nH]c2)ccc1NC(=O)[C@@H]1Cc2cc(F)ccc2CN1 (stereo not given in full) | 1 | 0 | 1.9*! | 75*! | 68* | 8 | AlphaScreen DR=>6.5
COc1ccc(CN2CCN(Cc3c[nH]c4ccccc34)CC2)cc1 | 1 | -2 | 0 | 64* | -15 | 6
CCCC(=O)Nc1ccc2c(c1)N(C(=O)C1CCCO1)CC2 (stereo not given) | 7 | -1 | 0 | -4 | · | ·
CCCCCOC(=O)C1=C(C)NC2=C(C(=O)CC(C)(C)C2)C1c1ccccc1I (stereo not given) | 4 | 2 | 0 | 61* | 0 | 17
CC(=O)Nc1nc(-c2ccc(C)cc2C)cs1 | -15 | -1 | 0 | 4 | · | ·
COc1ccc(CN2CCC(C(=O)N3CCc4ccccc4C3)CC2)cc1 | 2 | 0 | 0 | 30 | · | ·
Cc1cc(C)n(CC(=O)N2CCC3(CC2)CC3C(=O)Nc2ccccc2)n1 (stereo not given) | -6 | -1 | 0 | 13 | · | ·
Cc1ccc(S(=O)(=O)/N=C2/NC(=O)/C(=C/c3ccco3)S2)cc1 | 1 | 1 | 0 | 9 | · | ·
CN(C)/C=C/C=C/C(=O)c1ccccc1N(C)C | 3 | 1 | 0 | -6 | · | ·
C=CCc1cccc(C)c1OCCCN1CCCC1 | 8 | 0 | 1 | 57* | 16 | 16
CSc1cccc(C(=O)Nc2nc3c(s2)CCCC3)c1 | -75 | 0 | 0 | 5 | · | ·
SMILES | TEAD-YAP block | GPR151 activ | FBW7 activator | MITF primary | MITF inh conf | AlphaScreen intf2 | others
O=C(c1ccccc1F)N1CCN(S(=O)(=O)c2ccc(F)cc2)CC1 | 4 | 0 | 0 | 63* | 0 | 12
CCCCNCCOCCOc1ccc(Cl)cc1 | -3 | 2 | 0 | 80* | -8 | -4
COc1ccc(-n2nc(C(=O)Nc3c(F)cc(F)cc3Br)c3ccccc3c2=O)c(OC)c1 | -8 | -1 | 0 | -13 | · | ·
Cc1ccc(OCC(=O)N2CC3(C)CC2CC(C)(C)C3)c([N+](=O)[O-])n1 (stereo not given) | 6 | 1 | 0 | 51* | -9 | -3
CCOc1ccccc1OCCN1CCN(c2ccccc2OC)CC1 | 10 | -2 | 1 | 89* | 4 | 25
COc1ccc(S(=O)(=O)N2CCN(Cc3ccncc3)CC2)cc1 | -3 | -1 | 0 | 69* | -2 | 0
Cn1nnc2c(N3CCN(CC(=O)Nc4ccc(F)cc4F)CC3)ncnc21 | 1 | -2 | 0 | -13 | · | ·
C=CCOC(=O)c1[nH]c2c(c1C)C(=O)CC(c1ccc(OC)cc1)C2 (stereo not given) | -35 | 1 | 0 | 1 | · | ·
Cc1sc2nc(C(C)C)n3c(=O)n(CC(=O)NCc4ccco4)nc3c2c1C | 5 | -1 | 0 | 14 | · | ·
O=C(c1ccccc1F)N1CCN(Cc2ccccc2[N+](=O)[O-])CC1 | -3 | 0 | 0 | 62* | 7 | 17
N#Cc1cc(-c2ccnc(Nc3ccc(-n4cnc(N5CCCC(O)C5)n4)cc3)n2)cc(N2CCOCC2)c1 (stereo not given) | 27 | 0 | 0 | -6 | · | ·
C/C(=N\NC(=O)CC1=NNC(=O)C1)c1ccco1 | -1 | 0 | 0 | 51* | 36* | -2 | AlphaScreen DR=>6.5
COc1cc(CN2CCN(Cc3ccccc3C)CC2)cc(OC)c1O | -5 | -1 | 0 | 59* | -8 | -1
CCCCN(CC)C(=O)CSc1nc2ccccc2c(=O)n1CCCN1CCC(C)CC1 | -2 | 0 | 0 | 9 | · | ·
COc1ccc(OC)c(CN2CCN(Cc3cccn3C)CC2)c1 | 0 | 5 | 0 | 63* | 1 | 8
O=C(COc1ccc2ccccc2c1)OCC(=O)c1ccc([N+](=O)[O-])cc1 | -10 | 0 | 0 | -12 | · | ·
CCOc1ccccc1OCCCN1CCN(CC)CC1 | 1 | 0 | 0 | 67* | 9 | 13
CC1CCCC(n2c(=S)[nH]c3ccc(Cl)cc3c2=O)C1C (stereo not given) | 7 | 1 | 0 | -1 | · | ·
O=C(Cc1ccccc1)n1nc(-c2cccnc2)nc1NCc1cccs1 | -16 | 0 | 1 | 57* | -4 | -5
NC(=O)COC(=O)c1cc2c(s1)CCC2 | 10 | 1 | 0 | 62* | 60* | 15 | AlphaScreen DR=>6.9
C=CCc1cccc(C)c1OCCN1CCOCC1 | -2 | 0 | 0 | 86* | 8 | 6
COC(=O)c1ccc(C(=S)NCC2(N3CCOCC3)CCCCC2)cc1 | -2 | -1 | 0 | -4 | · | ·
Cn1c(-c2ccc(Cl)cc2)cnc1NCc1ccc(C#N)cc1 | -7 | -1 | 0 | 54* | -10 | -13
O=C(Cn1c(=S)[nH]c2ccccc2c1=O)N(CCO)Cc1ccccc1 | -2 | -1 | 0 | 63* | 1 | 3
COc1ccc(N=Cc2c(O)n(-c3ccc(OC)cc3)c(=O)c3ccccc23)cc1 | 13 | 0 | 0 | 7 | · | ·
CCS(=O)(=O)N1CCN(CC(=O)c2ccco2)CC1 | 5 | 2 | 0 | 56* | 8 | 23
COc1cccc(CN2CCN(Cc3ccc(OCCO)cc3)CC2CCO)c1 (stereo not given) | 6 | 0 | 0 | 2 | · | ·
O=C(CNCc1cccnc1)Nc1ccc2c(c1)OCO2 | 0 | 0 | 0 | 59* | 2 | 8
O=C(O)c1ccccc1-c1ccc(/C=C/[N+](=O)[O-])o1 | 2 | 1 | -1 | 81* | 73* | -7 | AlphaScreen DR=>6.5
